According to PubChem BioAssay (Tox21):
Records with an inconclusive call do not appear. The source made the active and inactive calls. Unless noted, calls come from the whole dose curve.

Columns and labels:
[1] = qHTS assay to identify small molecule agonists of the vitamin D receptor (VDR) signaling pathway - cell viability counter screen (AID 743224; active = well fitted curve in the direction sought with a large enough effect in the repeat runs; an effect the other way counts as inactive or inconclusive; note: series mostly up to about 63 µM; nearly all actives have a fitted effect of over 50% in size)
Summary of the method: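 Cytotoxicity counter screen: VDR-bla cells, 16 h compound exposure at 37C, 5% CO2; CellTiter-Glo luminescence, 30 min RT, same wells as bla read.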

[2] = qHTS assay to identify small molecule antagonists of the vitamin D receptor (VDR) signaling pathway - cell viability counter screen (AID 743225; active = well fitted curve in the direction sought with a large enough effect in the repeat runs; an effect the other way counts as inactive or inconclusive; note: nearly all actives have a fitted effect of over 50% in size)
Summary of the method: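 Viability counter screen run in the same wells as the beta-lactamase reporter assay: HEK 293T VDR-UAS-bla cells, 16 h compound exposure at 37C with 3 nM (final) 1-alpha,25-dihydroxyvitamin D3. CellTiter-Glo luminescence, 30 min, room temperature.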

[3] = qHTS assay to identify small molecule agonists of the NFkB signaling pathway (AID 1159509; active = well fitted curve in the direction sought with a large enough effect in the signal ratio in the repeat runs, not every such curve was filed as active; the % refers to the signal ratio; note: series mostly up to about 61 µM)
Summary of the method: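 Beta-lactamase reporter assay run in quantitative high-throughput format on an NF-kB-responsive ME-180 line, with 5 hr compound treatment and a FRET-based blue/green fluorescence readout.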

[4] = qHTS assay to identify small molecule agonists of the NFkB signaling pathway - cell viability counter screen (AID 1159515); note: series mostly up to about 61 µM; nearly all actives have a fitted effect of over 55% in size
Summary of the method: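 ME-180 NFkB-bla cells, 2,000/well; overnight attach; compound 5 hr, 37 C/5% CO2; LiveBLAzer substrate 1.5 hr RT; then CellTiter-Glo in same wells, 30 min RT, luminescence read.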

[5] = qHTS assay to identify small molecule agonists of the endoplasmic reticulum stress response signaling pathway (AID 1159516; active = well fitted activation curve with a large enough effect in the signal ratio in the repeat runs, not every such curve was filed as active; the % refers to the signal ratio)
Summary of the method: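 HeLa ESRE-bla reporter line; cpd 5 h, 37 C/5% CO2; LiveBLAzer B/G FRET substrate 2 h RT; ex 405, em 460/530 nm.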

[6] = qHTS assay to identify small molecule agonists of the endoplasmic reticulum stress response signaling pathway - cell viability counter screen (AID 1159517);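 note: HeLa cells carrying an ER stress response element beta-lactamase reporter; series mostly up to about 61 µM; nearly all actives have a fitted effect of over 50% in size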
Summary of the method: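 After overnight attachment, ESRE-bla HeLa cells were treated with Tox21 library compounds for 5 hr. CellTiter-Glo luminescence, read 30 min post-addition at room temperature, reported viability.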

[7] = qHTS assay to identify small molecule antagonists of the retinoid-related orphan receptor gamma (ROR-gamma) signaling pathway - cell viability counter screen (AID 1159520; active = well fitted curve in the direction sought with a large enough effect in the repeat runs; an effect the other way counts as inactive or inconclusive; note: nearly all actives have a fitted effect of over 50% in size)
Summary of the method: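 Cytotoxicity was read from cellular ATP (CellTiter-Glo luminescence) after 16 hr at 37 C with 1 uM doxycycline induction. The inducer was added 2 hr after compound transfer to Tet-on ROR gamma CHO cells.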

[8] = qHTS assay to identify small molecule agonists of the AP-1 signaling pathway - cell viability counter screen (AID 1159525); note: nearly all actives have a fitted effect of over 55% in size
Summary of the method: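 Intracellular ATP by Cell Titer Glo luminescence (30 min, RT) in the same ME-180 AP-1-bla wells after the 5 h compound exposure at 37 °C. Normalised to tetra n-octyl ammonium bromide and DMSO controls.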

[9] = qHTS assay to identify small molecule agonists of the AP-1 signaling pathway (AID 1159526)
[10] = molecular target: Nuclear receptor ROR-gamma (Homo sapiens) (UniProt P51449); test: qHTS assay to identify small molecule antagonists of the retinoid-related orphan receptor gamma (ROR-gamma) signaling pathway (AID 1159521; active = well fitted curve in the direction sought with a large enough effect in the repeat runs; an effect the other way counts as inactive or inconclusive)
Summary of the method: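 Luminescence readout (ONE-Glo, 30 min RT) after 16 h doxycycline induction; loss of signal scored as antagonism. CHO cells with TET-inducible RORγ and RORE-LUC reporter; compounds added 2 h before 1 uM final doxycycline.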

Measured: Potency

CCCCCOC(=O)c1ccccc1C(=O)OCCCCC
inactive: [1] | [2] | [3] | [4] | [5] | [6] | [7] | [8]

CC1OC(C)OC(C)O1 (stereo not drawn)
inactive: [1] | [2] | [3] | [4] | [5] | [6] | [7] | [9]

CCC[CH2][Sn]([Cl])([Cl])[Cl]
inactive: [1] | [2] | [3] | [4] | [5] | [6] | [7] | [8] | [9]

CC(C)(C)OOC(C)(C)C
inactive: [1] | [2] | [3] | [4] | [5] | [6] | [7] | [9]

OCCN(CCO)CCO
inactive: [1] | [2] | [3] | [4] | [5] | [6] | [7] | [9]

CCCCCCCCCl
inactive: [1] | [2] | [3] | [4] | [5] | [6] | [7] | [8] | [9]

CCNc1nc(NC(C)C)nc(SC)n1
inactive: [1] | [2] | [3] | [4] | [5] | [6] | [7] | [9]

Oc1ccccc1Cl
inactive: [1] | [2] | [3] | [4] | [5] | [6] | [7] | [8] | [9]

BrCCBr
inactive: [1] | [2] | [3] | [4] | [5] | [6] | [7] | [8] | [9]

c1ccc2c(c1)oc1ccccc12
inactive: [1] | [2] | [3] | [4] | [5] | [6] | [7] | [8] | [9]

CC(Oc1ccc(Cl)cc1Cl)C(=O)O (stereo not drawn)
inactive: [1] | [2] | [4] | [5] | [6] | [7] | [10] | [8] | [9]

CCC12COCN1COC2
inactive: [1] | [2] | [3] | [4] | [5] | [6] | [7] | [8] | [9]

CON(C)C(=O)Nc1ccc(Cl)c(Cl)c1
inactive: [1] | [2] | [3] | [4] | [5] | [6] | [7] | [8] | [9]

Nc1ccccc1C(=O)O
inactive: [1] | [2] | [3] | [4] | [5] | [6] | [7] | [9]

CCN(CC)CCO
inactive: [1] | [2] | [3] | [4] | [5] | [6] | [7] | [9]

Cc1ccc(N)cc1Cl
inactive: [1] | [2] | [3] | [4] | [5] | [6] | [7] | [9]

OC(O)C(Cl)(Cl)Cl
inactive: [1] | [2] | [3] | [4] | [5] | [6] | [7] | [8] | [9]

C[C@]12CC[C@H]3[C@@H](CC[C@@]45O[C@@H]4C(O)=C(C#N)C[C@]35C)[C@@H]1CC[C@@H]2O
inactive: [1] | [2] | [3] | [4] | [5] | [6] | [7] | [9]

O=[N+]([O-])c1ccc(Oc2ccc(Cl)cc2Cl)cc1
inactive: [1] | [2] | [3] | [4] | [5] | [6] | [7] | [8] | [9]

CNC(=O)Oc1ccccc1OC(C)C
inactive: [1] | [2] | [4] | [5] | [6] | [7] | [10] | [8] | [9]

CCCN(CCC)c1c([N+](=O)[O-])cc(C(F)(F)F)cc1[N+](=O)[O-]
inactive: [1] | [2] | [3] | [4] | [5] | [6] | [7] | [9]

Cc1[nH]c(=O)n(C(C)(C)C)c(=O)c1Cl
inactive: [1] | [2] | [3] | [4] | [5] | [6] | [7] | [8] | [9]

CC(C)=C[C@@H]1[C@@H](C(=O)OCc2coc(Cc3ccccc3)c2)C1(C)C
inactive: [1] | [4] | [5] | [6] | [7] | [9]

CCCN(CCC)N=O
inactive: [1] | [2] | [4] | [5] | [6] | [7] | [8] | [9]

O=[N+]([O-])c1ccc([As](=O)(O)O)cc1
inactive: [1] | [2] | [4] | [5] | [6] | [7] | [8] | [9]

C1CN2CCN1CC2
inactive: [1] | [2] | [4] | [5] | [6] | [7] | [10] | [8] | [9]

O=S(=O)(c1ccc(O)cc1)c1ccc(O)cc1
inactive: [1] | [2] | [4] | [5] | [6] | [7] | [8] | [9]

Cc1cccc([N+](=O)[O-])c1
inactive: [1] | [2] | [4] | [5] | [6] | [7] | [8] | [9]

COP(N)(=O)SC (stereo not drawn)
inactive: [1] | [2] | [4] | [5] | [6] | [7] | [10] | [9]
